{"source": "PubChem BioAssay (Tox21)", "note": "Records with an inconclusive call do not appear. Where a call stands in place of a potency, no number is given. Some structures have more than one record in an assay (separate samples or runs), and their calls can disagree. The source made the active and inactive calls. Calls come from the whole dose curve; as a rule, active = well fitted activation curve with a large enough effect in the repeat runs; inconclusive = weak or mixed curves; inactive = flat fitted curve, though single readings scatter. Potency is the fitted concentration of half-maximal effect.", "data": [{"test": "A CellTox Green Cytotoxicity Assay to monitor cytotoxicity in HEK293 cells - 40 hour (AID 1224871); note: nearly all actives have a fitted effect of over 45% in size", "details": "CellTox Green fluorescence; series mostly up to 76.8 µM", "from_the_text": "National Center for Advancing Translational Sciences [NCATS]\nNIH Chemical Genomics Center [NCGC]\nU.S. Environmental Protection Agency [EPA]\nNational Institutes of Environmental Health Sciences [NIEHS]\nNational Toxicology Program [NTP]\nCell-based models are critical for drug discovery. Determining the natural cytotoxic effects resulting from test compounds is an essential research activity. A CellTox Green Cytotoxicity Assay to monitor cytotoxicity in real time of continues cell culture during 40 hours of the compound treatment was used to screen Tox21 10K library compounds in Hek293 cells. CellTox Green Cytotoxicity Assay is a nonlytic, homogeneous, biofluorescent method to measure cytotoxicity in cell culture after experimental manipulation. The assay system uses a proprietary asymmetric cyanine dye that is excluded from viable cells but preferentially stains the dead cell's DNA. […] Viable cells produce no appreciable increases in fluorescence. Therefore, the fluorescence signal produced by the binding interaction with dead cell DNA is proportional to cytotoxicity.\nThe mixture of Hek293 cell suspension and reagents were dispensed at 600cells/6 ul/well in 1536-well tissue culture treated black solid bottom plates using a Multidrop dispenser. After the assay plates were incubated at a 37 C/5% CO2 incubator for 5 hours, 23 nL of compounds dissolved in DMSO, positive and negative controls was transferred to the assay plate by a pintool work station. The plates were incubated at 37 C for 40 hours. The fluorescence intensity were measured at 0h, 8h, 16h, 24h, 32h and 40h time points using ViewLux plate reader during compound treatment.", "values": [{"smiles": "C1CCC2CCCCC2C1", "note": "(stereo not given)", "Potency": "inactive"}, {"smiles": "CN(C)S(=O)(=O)N(SC(F)(Cl)Cl)c1ccccc1", "Potency": "3.09 µM (active)"}, {"smiles": "O=C(O)c1cc[c]([Hg][Cl])cc1", "Potency": "17.4 µM (active)"}, {"smiles": "O=[N+]([O-])c1c2ccccc2cc2ccccc12", "Potency": "5.43 µM (active)"}, {"smiles": "FC(F)(F)c1cccc(C2=CCN(CCc3ccc4ccccc4c3)CC2)c1", "Potency": "inactive"}, {"smiles": "CC(=O)[O-].[Tl+]", "Potency": "inactive"}, {"smiles": "CCOC(=O)OC1=C(c2cc(C)ccc2C)C(=O)NC12CCC(OC)CC2", "note": "(stereo not given)", "Potency": "inactive"}, {"smiles": "COP(N)(=S)OC", "Potency": "inactive"}, {"smiles": "CCOC(=O)CC(=O)CCl", "Potency": "54.9 µM (active)"}, {"smiles": "Oc1ccccc1Br", "Potency": "inactive"}, {"smiles": "CC(c1ccc(O)cc1)c1ccc(O)cc1", "Potency": "inactive"}, {"smiles": "O=C1c2ccccc2C(=O)C1C(=O)C(c1ccccc1)c1ccc(Cl)cc1", "note": "(stereo not given)", "Potency": "inactive"}, {"smiles": "O=C(Cl)c1ccc(Cl)cc1", "Potency": "inactive"}, {"smiles": "CCN(CC)C(=S)[S-].CCN(CC)C(=S)[S-].[Zn+2]", "Potency": "5.45 µM (active)"}, {"smiles": "c1ccc(Nc2ccc3ccccc3c2)cc1", "Potency": "inactive"}, {"smiles": "CCCCCCCCCCCCCN1CC(C)OC(C)C1", "note": "(stereo not given)", "Potency": "inactive"}, {"smiles": "CC(C)OC(=O)C(O)(c1ccc(Cl)cc1)c1ccc(Cl)cc1", "Potency": "49 µM (active)"}, {"smiles": "N#Cc1ccccc1N", "Potency": "inactive"}, {"smiles": "C=CC(=O)N(C)C", "Potency": "inactive"}, {"smiles": "CC(C)CC(C)Nc1ccc(Nc2ccccc2)cc1", "note": "(stereo not given)", "Potency": "48.2 µM (active)"}, {"smiles": "FC(Cl)(Cl)Cl", "Potency": "inactive"}, {"smiles": "C[C@@H]1O[C@@H](O[C@H]2C[C@@H](O)[C@]3(CO)[C@H]4[C@H](O)C[C@]5(C)[C@@H](C6=CC(=O)OC6)CC[C@]5(O)[C@@H]4CC[C@]3(O)C2)[C@H](O)[C@H](O)[C@H]1O", "Potency": "inactive"}, {"smiles": "Cc1cc(N=Nc2ccccc2C)ccc1N", "Potency": "49 µM (active)"}, {"smiles": "COP(=S)(OC)Oc1cc(Cl)c(Br)cc1Cl", "Potency": "inactive"}, {"smiles": "CN(C)CCc1c[nH]c2ccc(O)cc12", "Potency": "inactive"}, {"smiles": "O=c1[nH]c2ccccc2n1C1CCN(CCCC(c2ccc(F)cc2)c2ccc(F)cc2)CC1", "Potency": "49 µM (active) and inactive"}, {"smiles": "CC(C)(C)OO", "Potency": "inactive"}, {"smiles": "ClC1=C(Cl)[C@]2(Cl)[C@@H]3[C@@H]4C[C@@H]([C@H]5O[C@@H]45)[C@@H]3[C@@]1(Cl)C2(Cl)Cl", "Potency": "51.9 µM (active)"}, {"smiles": "O=[N+]([O-])c1ccc(Oc2ccc(C(F)(F)F)cc2[N+](=O)[O-])cc1", "Potency": "inactive"}, {"smiles": "O=[N+]([O-])c1cc(C(F)(F)F)c(Cl)c([N+](=O)[O-])c1Cl", "Potency": "6.16 µM (active)"}, {"smiles": "Nc1ccccc1C(=O)OC/C=C/c1ccccc1", "Potency": "inactive"}, {"smiles": "CS(=O)(=O)c1ccc(C(=O)C2C(=O)CCCC2=O)c([N+](=O)[O-])c1", "Potency": "44.4 µM (active)"}, {"smiles": "CCCCCCCCCCCCCCCC[n+]1ccccc1", "Potency": "34.2 µM (active) [middle of 4 runs]"}, {"smiles": "CCCOCC(=Nc1ccc(Cl)cc1C(F)(F)F)n1ccnc1", "Potency": "48.9 µM (active)"}, {"smiles": "CCCN(CCC)c1c([N+](=O)[O-])cc(S(N)(=O)=O)cc1[N+](=O)[O-]", "Potency": "39.7 µM (active)"}, {"smiles": "CC(=O)C(Cl)(Cl)Cl", "Potency": "inactive"}, {"smiles": "BrC(Br)C(Br)(Br)Br", "Potency": "55.3 µM (active)"}, {"smiles": "COc1ccc(/C(=C/C(=O)N2CCOCC2)c2ccc(Cl)cc2)cc1OC", "Potency": "inactive"}, {"smiles": "COc1cc(N)c(Cl)cc1C(=O)NC1CN2CCC1CC2", "note": "(stereo not given)", "Potency": "inactive"}, {"smiles": "CCCCCCCCCCCCBr", "Potency": "inactive"}]}]}
